# Assay results as given in PubChem BioAssay AID2737 (National Center for Advancing Translational Sciences (NCATS), 2010).
# Calls of active or inactive are those of the source.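 How the source made its calls: active means compounds inhibiting cruzain with a measured inhibition constant Ki under 100 µM; inactive means the rest.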
# Target: Cruzipain (Trypanosoma cruzi) (UniProt P25779)
# Assay: Confirmation Competitive Binding Assay for Inhibitors of Cruzain
# Conditions: recombinant cruzain, Z-FR-AMC fluorogenic cleavage, Ki
# Description: Cruzain is a cysteine protease from the tropical parasite Trypanosoma cruzi. This assay protocol is for follow-up Ki determination of cruzain inhibitors of interest. Cruzain inhibition was determined using a competitive binding assay. See following references for additional details: Jadhav A, et al. J Med Chem. 2010 Jan 14;53(1):37-51. Mott BT, et al. J Med Chem. 2010 Jan 14;53(1):52-60. Assay Provider: Shoichet, Brian; University of California, San Fancisco Screening Center PI: Austin, C.P. Screening Center: NIH Chemical Genomics Center [NCGC]
# Cruzain activity was measured by monitoring the cleavage of the fluorogenic substrate Z-Phe-Arg-aminomethylcoumarin (Z-FR-AMC). All cruzain assays were performed in Sodium Acetate 0.1 M pH 5.5 and in the presence of 5 mM dithiothreitol (DTT). The final concentration of cruzain was 0.4 nM, and the substrate concentration was 2.5 uM (Km = 2 uM), except for Ki determination, when the Z-FR-AMC varied from 0.31 to 20 uM, in two fold increments. Assays were conducted in presence of 0.01% Triton X-100. Assays were followed for five minutes, and activity was calculated based on initial rates. […] Data was analyzed with Prism 4 (GraphPad), and Ki values were determined from Lineweaver-Burk and Dixon plots.
# Sequence of Cruzipain (Trypanosoma cruzi) (P25779 123-467 limits assumed): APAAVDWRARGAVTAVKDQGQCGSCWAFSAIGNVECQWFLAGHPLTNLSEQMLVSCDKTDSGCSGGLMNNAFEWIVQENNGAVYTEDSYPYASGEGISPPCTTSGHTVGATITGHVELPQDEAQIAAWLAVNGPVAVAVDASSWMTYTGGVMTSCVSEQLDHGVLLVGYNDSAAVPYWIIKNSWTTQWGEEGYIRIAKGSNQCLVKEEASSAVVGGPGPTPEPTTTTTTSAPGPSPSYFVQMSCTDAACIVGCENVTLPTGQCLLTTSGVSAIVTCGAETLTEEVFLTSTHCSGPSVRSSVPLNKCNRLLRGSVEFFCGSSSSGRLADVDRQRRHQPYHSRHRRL
row,Structure (SMILES),Potency
1,Cc1ccc(C)c(OCCn2c(CCNC(=O)C3CCCCC3)nc3ccccc32)c1,2000 nM (active)
2,O=C(COc1ccccc1Br)NCCc1nc2ccccc2[nH]1,2000 nM (active)
